# Records with an inconclusive call do not appear. Activity calls are given as the source filed them. Calls come from the whole dose curve; as a rule, active = well fitted cell-killing curve with a large enough effect; inconclusive = small, poorly fitted or top-dose-only effect, or effect the other way; inactive = no such curve, though single readings can be large or run the other way.
# Test: Viability qHTS for spleen associated tyrosine kinase inhibitor (SYKi) naive MV4-11 cells (AID 1963823); note: nearly all actives have a fitted effect of over 40% in size
# Details: MV4-11 AML viability, CellTiter-Glo luminescence, 72 h; series mostly up to 45 µM; viability (% of control): at the top concentration
# Procedure, shortened: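 qHTS, SYK inhibitor-naive MV4-11; 500 cells/well; 72 hr compound exposure, 37 C; CellTiter-Glo added, 10 min RT; luminescence read.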
# Potency is the fitted concentration of half-maximal effect.
Compound,viability (% of control),Potency
NC(=O)c1cccc(-c2cc(O)cc(OC(=O)NC3CCCCC3)c2)c1,68.9% [at 17.3 µM] (inactive),–
CN1C(=O)c2ccccc2-n2c(nc3ccccc3c2=O)[C@@]12O[C@H]2c1ccccc1,–,3.6 µM (active)
Cc1ccc(C(=O)Nc2noc3ccccc23)cc1,57.5% (inactive),–
COc1c(C)c(OCC(O)C(C)(C)O)cc2c1CNC2=O (stereo not given),55.5% (inactive),–
C[C@H](NC(c1cccc2[nH]c(=O)c(=O)[nH]c12)P(=O)(O)O)c1ccc(Br)cc1 (stereo not given in full),103% (inactive),–
O=C(Cc1ccccc1)OC[C@H]1O[C@H](O[C@H]2O[C@H](CO)[C@@H](O)[C@H](O)[C@H]2O)[C@H](O)[C@@H](O)[C@@H]1O,92.2% [at 17.3 µM] (inactive),–
CC(C)CC1NC(=O)C(C)NC(=O)C(CC(C)C)OC(=O)CCCNC1=O (stereo not given),88.8% (inactive),–
CNC(=O)c1cc(Oc2ccc(NC(=O)c3cccc(C(F)(F)F)c3)cc2)ccn1,–,11.6 µM (active)
CC(C)=CCC[C@](C)(O[C@@H]1O[C@H](CO[C@@H]2OC[C@H](O)[C@H](O)[C@H]2O)[C@@H](O)[C@H](O)[C@H]1O)[C@H]1CC[C@]2(C)[C@@H]1[C@H](O)C[C@@H]1[C@@]3(C)CC[C@H](O[C@@H]4O[C@H](CO)[C@@H](O)[C@H](O)[C@H]4O[C@@H]4O[C@H](CO)[C@@H](O)[C@H](O)[C@H]4O)C(C)(C)[C@@H]3CC[C@]12C,68.3% [at 17.3 µM] (inactive),–
CC(=O)NCCc1c[nH]c2ccc(O)cc12,65.8% (inactive),–
C=C(C)C1CCC(C)C12CC(O)C1(C)OC1C2OC(=O)C(N)CCC(=O)O (stereo not given),66.6% (inactive),–
CC1(C)O[C@@]2(C)CC[C@@H]1C[C@@H]2OC1OC(CO)C(O)C(O)C1O (stereo not given in full),62.9% (inactive),–
CCN(CCN(C)C)C(=O)CNCc1cc(C(N)=O)ccn1,106% (inactive),–
COc1cccc(CN(C(=O)CC(C)(C)C)[C@H]2C[C@H](C(=O)N3CCNCC3)N(Cc3ccc4c(c3)OCO4)C2)c1,–,18.4 µM (active)
CC1(C)CC[C@]2(C(=O)O)CC[C@]3(C)C(=CCC4[C@@]5(C)CC[C@H](O[C@@H]6O[C@H](CO)[C@@H](O)[C@H](O)[C@H]6O[C@@H]6O[C@H](CO)[C@@H](O)[C@H](O)[C@H]6O)[C@@](C)(CO)C5CC[C@]43C)[C@@H]2C1 (stereo not given in full),85.6% [at 17.3 µM] (inactive),–
Cc1cccc(N(C)C(=S)Oc2ccc3c(c2)C2CCC3C2)c1 (stereo not given),56.8% (inactive),–
c1ccc(Cc2ncc3c(n2)CCNCC3)cc1,85.9% (inactive),–
C=C[C@H]1[C@H](O[C@@H]2O[C@H](CO)[C@@H](O)[C@H](O)[C@H]2O)OC=C(C(=O)OC)[C@H]1C[C@@H]1N[C@H](C(=O)O)Cc2c1[nH]c1ccccc21,72.1% [at 17.3 µM] (inactive),–
C/C=C(\C)C(=O)OC[C@H]1O[C@@H](O[C@H]2[C@@H](O[C@H]3O[C@H](COC(=O)/C(C)=C/C)[C@@H](O)[C@H](O)[C@H]3O[C@@H]3O[C@H](CO)[C@@H](O)[C@H](OC(=O)/C(C)=C/C)[C@H]3O)O[C@H](COC(=O)/C(C)=C/C)[C@@H](O)[C@@H]2O)[C@H](O)[C@@H](O)[C@@H]1O,81.6% [at 9.25 µM] (inactive),–
O=C(O)C[C@H]1CCC(=O)[C@@H]1C/C=C\CCO,103% (inactive),–

Compound,viability (% of control),Potency
COc1ccc2c(c1)C(C(=O)N(Cc1ccc(N(C)C)cc1)c1ccc(C(C)C)cc1)CCC2 (stereo not given),–,16.4 µM (active)
COc1ccc2c(c1)O[C@H](O[C@@H]1O[C@H](CO)[C@@H](O)[C@H](O)[C@H]1O)C(=O)N2,97.8% (inactive),–
COc1c2cc(c(O[C@@H]3O[C@H](CO)[C@@H](O)[C@H](O)[C@H]3O)c1OC)CCCCC(O)CCc1ccc(O)c-2c1 (stereo not given in full),56.8% [at 17.3 µM] (inactive),–
CN(C)CCN(Cc1ccc(-c2ccc(CNCCc3ccccc3)cc2)cc1)C(=O)CCC1CCCC1,–,1.03 µM (active)
CC(=O)OC1C(=O)C2(C)C(O)CC3OCC3(OC(C)=O)C2C(OC(=O)c2ccccc2)C2(O)CC(OC(=O)C(O)C(NC(=O)c3ccccc3)c3ccccc3)C(C)=C1C2(C)C (stereo not given),–,0.0058 µM (active)
CC(C)(O)/C=C1/C(=O)C(C)(C)C(=O)C(C)(C)C1(O)O[C@@H]1O[C@H](COC(=O)c2cc(O)c(O)c(O)c2)[C@@H](O)[C@H](O)[C@H]1O (stereo not given in full),69% [at 17.3 µM] (inactive),–
COC(=O)C1=COC(OC2OC(CO)C(O)C(O)C2O)C2C(C)CC(=O)C12O (stereo not given),94.1% [at 17.3 µM] (inactive),–
CC1(C)CC[C@]2(C(=O)O[C@@H]3O[C@H](CO[C@@H]4O[C@H](CO)[C@@H](O)[C@H](O)[C@H]4O)[C@@H](O)[C@H](O[C@@H]4O[C@H](CO)[C@@H](O)[C@H](O)[C@H]4O)[C@H]3O)[C@H](O)C[C@]3(C)C(=CCC4[C@@]5(C)CC[C@H](O[C@@H]6OC[C@@H](O)[C@H](O)[C@H]6O)[C@@](C)(C(=O)O)C5CC[C@]43C)[C@@H]2C1 (stereo not given in full),67.4% [at 9.25 µM] (inactive),–
CC(C)(F)CC(NC(c1ccc(-c2ccc(S(C)(=O)=O)cc2)cc1)C(F)(F)F)C(=O)NC1(C#N)CC1 (stereo not given),63.5% (inactive),–
COc1cc(C(O)C(CO)Oc2ccc(CCCO[C@@H]3O[C@@H](C)[C@H](O)[C@@H](O)[C@H]3O)cc2OC)ccc1O (stereo not given in full),84% [at 17.3 µM] (inactive),–
OCC1=CC[C@@H]2C=CO[C@@H](O[C@@H]3O[C@H](CO)[C@@H](O)[C@H](O)[C@H]3O)[C@H]12,85.7% (inactive),–
C/C=C(\C)C(=O)O[C@H]1C=CC(=O)O[C@H]1/C=C/[C@H](O)[C@@H](C)O,–,9.2 µM (active)
O=C(/C=C/c1ccc(O)cc1)O[C@H]1[C@H](OC2CCCCC2O)O[C@H](CO)[C@@H](O)[C@@H]1O (stereo not given in full),67.5% [at 17.3 µM] (inactive),–
CC1=C(C(=O)O)/C(=C\CO[C@@H]2O[C@H](CO)[C@@H](O)[C@H](O)[C@H]2O)C(OC(=O)/C=C/c2ccc(O)cc2)C1 (stereo not given in full),75.2% [at 17.3 µM] (inactive),–
CC(C)C(C#N)O[C@@H]1O[C@H](CO[C@@H]2O[C@@H](C)[C@H](O)[C@@H](O)[C@H]2O)[C@@H](O)[C@H](O)[C@H]1O (stereo not given in full),81.9% [at 17.3 µM] (inactive),–
CC(=O)N[C@@H](CCCCN)C(=O)N(C)[C@@H](CC(C)C)C(=O)N[C@H](C(=O)N(C)[C@@H](Cc1ccccc1)C(=O)N[C@H](Cc1ccccc1)C(N)=O)C(C)C,93.5% [at 4.97 µM] (inactive),–
COc1cc(O)cc2c1C(=O)OC(C)C2 (stereo not given),68.5% (inactive),–
CC(=O)CCC1=C(C)C(O[C@@H]2O[C@H](CO)[C@@H](O)[C@H](O)[C@H]2O)C(O)CC1(C)C (stereo not given in full),76.4% (inactive),–
COc1cc(Nc2nc3c(s2)CCCC3c2ccccc2)ccc1-n1cnc(C)c1 (stereo not given),89.8% [at 9.25 µM] (inactive),–
CC1CC[C@]2(C(=O)O)CC[C@]3(C(=O)O)C(=CCC4[C@@]5(C)CC[C@H](O[C@@H]6O[C@H](CO)[C@@H](O)[C@H](O)[C@H]6O)C(C)(C)C5CC[C@]43C)C2C1C (stereo not given in full),91.3% [at 17.3 µM] (inactive),–

# — PubChem BioAssay (NCATS)
